Measured values as given in PubChem BioAssay AID1159580 (chemical genetic matrix, 2015).
Where “and” joins values, the source holds several entries; their conditions need not be identical. Equal values may be shown once. The campaign covered roughly 5,500 compounds. About 2,000 (36%) were called active. Another 18% or so got no clear call; they are omitted. No stated cut-off is given here; in the data, active means normalized growth mostly below about 0.91 (no sharp cut-off); inconclusive means no clear call, values can overlap the other calls; inactive means mostly above about 0.92. The list shows a part of the results.

Assay: chemical genetic growth profiling, strain panel (AID 1159580);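 further: tested at 20 µM; growth read once vehicle control cultures reached saturation at 30 °C; 1 = growth at the plate median or of vehicle wells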
Settings: S. cerevisiae deletion strains, growth OD

Measured: normalized growth

Cc1cccc(Nc2ccccc2C(=O)O)c1C
active: locus YAL013W, strain DEP1, stronger effect = lower value 0.89 | locus YAL030W, strain snc1, stronger effect = lower value 0.913 | locus YBR171W, strain sec66, stronger effect = lower value 0.843 | locus YBR229C, strain ROT2, stronger effect = lower value 0.912 | locus YBR279W, strain paf1, stronger effect = lower value 0.921 | locus YCL016C, strain dcc1, stronger effect = lower value 0.913 | locus YCL029C, strain bik1, stronger effect = lower value 0.907 | locus YCL061C, strain MRC1, stronger effect = lower value 0.894 | locus YCL069W, strain vba3, stronger effect = lower value 0.912 | locus YCR088W, strain abp1, stronger effect = lower value 0.895 | locus YDL040C, strain nat1, stronger effect = lower value 0.92 | locus YDL192W, strain arf1, stronger effect = lower value 0.834 | locus YDR001C, strain nth1, stronger effect = lower value 0.893 | locus YDR101C, strain arx1, stronger effect = lower value 0.885 | locus YDR137W, strain rgp1, stronger effect = lower value 0.739 | locus YDR150W, strain NUM1, stronger effect = lower value 0.894 | locus YDR162C, strain NBP2, stronger effect = lower value 0.806 | locus YDR297W, strain sur2, stronger effect = lower value 0.912 | locus YDR318W, strain mcm21, stronger effect = lower value 0.882 | locus YDR388W, stronger effect = lower value 0.869 | locus YDR392W, strain spt3, stronger effect = lower value 0.593 | locus YDR502C, strain sam2, stronger effect = lower value 0.864 | locus YEL037C, strain rad23, stronger effect = lower value 0.909 | locus YEL061C, strain CIN8 (second series), stronger effect = lower value 0.887 | locus YEL061C, strain CIN8, stronger effect = lower value 0.904 | locus YER016W, strain bim1, stronger effect = lower value 0.918 | locus YER110C, stronger effect = lower value 0.859 | locus YER111C, strain swi4, stronger effect = lower value 0.907 | locus YER155C, strain BEM2, stronger effect = lower value 0.868 | locus YER167W, strain BCK2, stronger effect = lower value 0.867 | locus YGL086W, strain mad1, stronger effect = lower value 0.884 | locus YGL167C, strain pmr1, stronger effect = lower value 0.851 | locus YGL253W, strain hxk2, stronger effect = lower value 0.897 | locus YGR135W, strain pre9, stronger effect = lower value 0.858 | locus YGR229C, strain SMI1, stronger effect = lower value 0.729 | locus YHR027C, strain rpn1, stronger effect = lower value 0.906 | locus YHR079C, strain IRE1 (second series), stronger effect = lower value 0.887 | locus YHR094C, strain hxt1, stronger effect = lower value 0.872 | locus YHR129C, strain ARP1, stronger effect = lower value 0.911 | locus YHR200W, strain rpn10, stronger effect = lower value 0.872 | locus YIR030C, strain dcg1, stronger effect = lower value 0.863 | locus YJL092W, strain hpr5, stronger effect = lower value 0.908 | locus YJL095W, strain BCK1 (second series), stronger effect = lower value 0.918 | locus YJL129C, strain trk1, stronger effect = lower value 0.697 | locus YJL134W, strain LCB3, stronger effect = lower value 0.894 | locus YJL154C, strain vps35, stronger effect = lower value 0.904 | locus YJL168C, strain set2, stronger effect = lower value 0.868 | locus YJL187C, strain SWE1, stronger effect = lower value 0.922 | locus YJR066W, strain TOR1, stronger effect = lower value 0.81
0.907 (active) and 0.891 (inactive): locus YHR030C, strain SLT2, stronger effect = lower value
inactive: locus YAL021C, strain ccr4, stronger effect = lower value 0.934 | locus YAL026C, strain drs2, stronger effect = lower value 0.929 | locus YBL061C, strain skt5, stronger effect = lower value 0.924 | locus YBR009C, strain hhf1, stronger effect = lower value 0.951 | locus YBR021W, strain FUR4, stronger effect = lower value 0.853 | locus YBR023C, strain chs3, stronger effect = lower value 0.919 | locus YBR231C, strain swc5, stronger effect = lower value 0.915 | locus YCL011C, strain gbp2, stronger effect = lower value 0.922 | locus YDL005C, strain med2, stronger effect = lower value 0.946 | locus YDL035C, strain GPR1, stronger effect = lower value 0.921 | locus YDL074C, strain BRE1, stronger effect = lower value 0.898 | locus YDL101C, strain DUN1, stronger effect = lower value 0.994 | locus YDL134C, strain PPH21, stronger effect = lower value 0.904 | locus YDL185W, strain tfp1, stronger effect = lower value 0.984 | locus YDR069C, strain doa4, stronger effect = lower value 0.988 | locus YDR159W, strain sac3, stronger effect = lower value 0.898 | locus YDR195W, strain ref2 1.08 | locus YDR334W, strain swr1, stronger effect = lower value 0.908 | locus YDR335W, strain msn5, stronger effect = lower value 0.923 | locus YEL003W, strain gim4, stronger effect = lower value 0.937 | locus YER015W, strain faa2, stronger effect = lower value 0.936 | locus YER155C, strain BEM2 (second series), stronger effect = lower value 0.904 | locus YFR010W, strain ubp6, stronger effect = lower value 0.986 | locus YGL078C, strain dbp3, stronger effect = lower value 0.959 | locus YGL173C, strain kem1, stronger effect = lower value 0.911 | locus YGL227W, strain vid30, stronger effect = lower value 0.917 | locus YGL240W, strain doc1, stronger effect = lower value 0.967 | locus YGL248W, strain PDE1, stronger effect = lower value 0.936 | locus YGR078C, strain PAC10, stronger effect = lower value 0.897 | locus YGR252W, strain gcn5, stronger effect = lower value 0.854 | locus YHR013C, strain ard1, stronger effect = lower value 0.967 | locus YHR079C, strain IRE1, stronger effect = lower value 0.883 | locus YHR142W, strain chs7, stronger effect = lower value 0.887 | locus YIL066C, strain RNR3, stronger effect = lower value 0.915 | locus YIL073C, strain SPO22, stronger effect = lower value 0.905 | locus YIL125W, strain kgd1, stronger effect = lower value 0.985 | locus YJL095W, strain BCK1, stronger effect = lower value 0.8 and 0.923 | locus YJL115W, strain asf1, stronger effect = lower value 0.908 | locus YJL164C, strain tpk1, stronger effect = lower value 0.948 | locus YJL166W, strain qcr8, stronger effect = lower value 0.929 | locus YJL187C, strain SWE1 (second series), stronger effect = lower value 0.932 | locus YJR043C, strain POL32, stronger effect = lower value 0.942
